{"source": "PubChem BioAssay (NCATS)", "note": "Where “and” joins values, the source holds several entries; their conditions need not be identical. Equal entries are not always repeated. Records with an inconclusive call do not appear. Values without a mark were called inactive. Calls of active or inactive are those of the source. Calls follow the shape of the dose curve; as a rule, active = well fitted activation curve with a large enough effect; inconclusive = small, poorly fitted or top-dose-only effect; inactive = no such curve, though single readings can be large or run the other way. Potency is read from the fitted curve at half-maximal effect."}
{"molecular_target": "Cellular tumor antigen p53 (Homo sapiens) (UniProt P04637)", "sequence (P04637 whole entry, looked up)": "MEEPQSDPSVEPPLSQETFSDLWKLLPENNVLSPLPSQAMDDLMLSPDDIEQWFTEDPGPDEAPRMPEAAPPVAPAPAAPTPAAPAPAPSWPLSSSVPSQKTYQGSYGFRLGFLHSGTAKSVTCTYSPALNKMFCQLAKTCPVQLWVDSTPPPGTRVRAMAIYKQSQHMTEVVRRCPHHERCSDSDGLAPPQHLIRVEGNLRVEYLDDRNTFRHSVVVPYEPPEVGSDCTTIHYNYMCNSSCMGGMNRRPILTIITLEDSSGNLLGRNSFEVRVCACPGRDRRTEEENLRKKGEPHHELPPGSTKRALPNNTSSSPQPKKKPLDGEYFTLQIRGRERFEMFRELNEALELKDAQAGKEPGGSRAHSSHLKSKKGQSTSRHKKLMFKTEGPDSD", "experiment": "Primary qHTS for small molecule compounds that upregulate eGFP-tagged delta133p53alpha (in N-terminal) cells. (AID 2060322); also: nearly all actives have a fitted effect of over 75% in size;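 as to activation: series mostly up to about 56 µM; 0% = DMSO vehicle and 100% = reference activator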", "settings": "NCI-H358 eGFP-delta133p53alpha fluorescence, 24 h; activation: hits give high values", "outline": "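NCI-H358 cells pre-induced 24 h with 10 ng/ml doxycycline to express N-terminal eGFP-delta133p53alpha, then dosed 24 h at 37C without doxycycline; fixed, Hoechst-stained, GFP intensity by laser scanning cytometry, normalized to DMSO (0%) and 57.5 uM 5-azacytidine (100%).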"}
{"smiles": "CCOC(C(=O)OCCN(C)C)(c1ccccc1)c1ccccc1", "activation": "-3.95%"}
{"smiles": "C=CCN1CC[C@]23CCCC[C@H]2[C@H]1Cc1ccc(O)cc13", "activation": "-6.69%"}
{"smiles": "Clc1ccc(C(c2ccc(Cl)cc2)C(Cl)(Cl)Cl)cc1", "activation": "-11.9%"}
{"smiles": "CC1(C)C(C=C(Cl)Cl)C1C(=O)OC(C#N)c1cccc(Oc2ccccc2)c1", "note": "(centres undefined)", "activation": "-23.2%"}
{"smiles": "CCCC1CCCCN1", "note": "(centres undefined)", "activation": "-16.4%"}
{"smiles": "C[C@@H]1CC2=CC(=O)CC[C@@H]2[C@H]2CC[C@@]3(C)[C@@H](CC[C@]3(C)O)[C@@H]21", "activation": "-3.35%"}
{"smiles": "CC(=O)Nc1cc([As](=O)(O)O)ccc1O", "activation": "-10.9%"}
{"smiles": "O=C(CCCN1CCC(n2c(=O)[nH]c3ccccc32)CC1)c1ccc(F)cc1", "activation": "-4.18%"}
{"smiles": "CC1NCCOC1c1ccccc1", "note": "(centres undefined)", "activation": "9.6%"}
{"smiles": "CCCCCCCCCC(=O)O[C@H]1CC[C@H]2[C@@H]3CCC4=CC(=O)CC[C@@H]4[C@H]3CC[C@]12C", "activation": "2.82%"}
{"smiles": "CCC(=O)OC1CCC2C3CCC4=CC(=O)CC[C@@]4(C)C3CC[C@]12C", "note": "(some centres undefined)", "activation": "14.6%"}
{"smiles": "O=C1NCN(c2ccccc2)C12CCN(CCCOc1ccc(F)cc1)CC2", "activation": "0.837%"}
{"smiles": "Nc1nc(N)nc(NC2CC2)n1", "activation": "5.02%"}
{"smiles": "CCCCC(CC)COC(=O)c1ccccc1C(=O)OCC(CC)CCCC", "note": "(centres undefined)", "activation": "0%"}
{"smiles": "C[CH2][Hg][S]c1ccccc1C(=O)O", "Potency": "3.89 µM (active)"}
{"smiles": "C#C[C@]1(O)C=C[C@@H]2[C@@H]3CCC4=CC(=O)CC[C@@H]4[C@H]3CC[C@@]21CC", "activation": "-3.53%"}
{"smiles": "c1ccc(N2CCNCC2)cc1", "activation": "-33.3%"}
{"smiles": "C=C1CC[C@@]2(O)[C@H]3Cc4ccc(O)c5c4[C@@]2(CCN3CC2CC2)[C@H]1O5", "activation": "6.21%"}
{"smiles": "Oc1ccc(Cl)cc1", "activation": "-7.34%"}
{"smiles": "COc1ccc(Cc2nccc3cc(OC)c(OC)cc23)cc1OC", "activation": "-17.6% and 20.4% and -35.4%"}
{"smiles": "C#CCOC(C(=O)OCCN(C)C)(c1ccccc1)c1ccccc1", "activation": "-6.21%"}
{"smiles": "O=[N+]([O-])c1ncc[nH]1", "activation": "15.2%"}
{"smiles": "COc1cc(CC(C)N)cc2c1OCO2", "note": "(centres undefined)", "activation": "6.21%"}
{"smiles": "C[C@H]1CNCCc2ccc(Cl)cc21", "activation": "-8.37%"}
{"smiles": "CC(C)(O)C=CC(=O)[C@](C)(O)[C@H]1[C@H](O)C[C@]2(C)[C@@H]3CC=C4[C@@H](C=C(O)C(=O)C4(C)C)[C@]3(C)C(=O)C[C@@]12C", "Potency": "34.3 µM (active)"}
{"smiles": "CS(=O)(=O)c1ccc(C(=O)C2C(=O)CCCC2=O)c([N+](=O)[O-])c1", "activation": "-5.86%"}
{"smiles": "CC(C)(C)NCC(O)c1cc(Cl)c(N)c(Cl)c1", "note": "(centres undefined)", "activation": "-6.21%"}
{"smiles": "CCC(=O)C(CCN(C)C)(c1ccccc1)c1ccccc1", "Potency": "13.8 µM (active)"}
{"smiles": "CCC1(c2ccccc2)CCC(=O)NC1=O", "note": "(centres undefined)", "activation": "4.18%"}
{"smiles": "COP(=S)(OC)Oc1ccc(Sc2ccc(OP(=S)(OC)OC)cc2)cc1", "activation": "-14.2%"}
{"smiles": "CC(O)CN1CCN(CC(=O)[O-])CCN(CC(=O)[O-])CCN(CC(=O)[O-])CC1.[Gd+3]", "note": "(centres undefined)", "activation": "-12.6%"}
{"smiles": "COc1cc(CCN)cc(OC)c1OC", "activation": "-6.21%"}
{"smiles": "CN1CCC(N(Cc2ccccc2)c2ccccc2)CC1", "activation": "10.7%"}
{"smiles": "CC(C)=CC1C(C(=O)OCc2cccc(Oc3ccccc3)c2)C1(C)C", "note": "(centres undefined)", "activation": "25.4%"}
{"smiles": "COP(=S)(OC)Oc1cc(Cl)c(Cl)cc1Cl", "activation": "-17.5%"}
{"smiles": "CC(C)c1c(CN(C)C(C)Cc2ccccc2)n(C)n(-c2ccccc2)c1=O", "note": "(centres undefined)", "activation": "-14.2%"}
{"smiles": "Cc1cc(O)ccc1Cl", "activation": "-17.5%"}
{"smiles": "C[C@]12Cc3nonc3C[C@@H]1CC[C@@H]1[C@@H]2CC[C@@]2(C)[C@H]1CC[C@]2(C)O", "activation": "7.34%"}
{"smiles": "N#Cc1nn(-c2c(Cl)cc(C(F)(F)F)cc2Cl)c(N)c1S(=O)C(F)(F)F", "note": "(centres undefined)", "activation": "-2.51%"}
